Laboratory results as given in PubChem BioAssay (Tox21).
Activity calls are given as the source filed them. Calls follow the shape of the dose curve; as a rule, active = well fitted curve in the direction sought with a large enough effect in the repeat runs; inconclusive = weak or mixed curves; inactive = flat fitted curve, though single readings scatter.

Experiment: qHTS assay to test for compound auto fluorescence at 535 nm (green) in HepG2 cells (AID 720675)
Details: green autofluorescence 485/535 nm, 1 h; series mostly up to 91.3 µM
Description: National Center for Advancing Translational Sciences [NCATS]
NIH Chemical Genomics Center [NCGC]
U.S. Environmental Protection Agency [EPA]
National Institutes of Environmental Health Sciences [NIEHS]
National Toxicology Program [NTP]
U.S. Food and Drug Administration [FDA]
Compound auto fluorescence often interferes with screening of the compound library against various biological targets and signaling pathways. Some of these compounds may have fluorophoric properties. Such properties may interfere with the assay outputs resulting in false positives and/or negatives. To decrease such complications and ensure the compound activities are relevant in terms of biological response, the Tox21 10K compound library was screened for auto fluorescence.
From the fluorophores used as reporter signals in our screening assays, the auto fluorescence equivalencies of compounds against three fluorophores have been evaluated: Triamterene, Fluorescein and Rose Bengal sodium for blue, green and red fluorescence, respectively. The fluorescence intensities were measured using Excitation/Emission wavelengths at 405/460nm, 485/535nm and 540/590nm for blue, green and red labels, respectively. This assay includes the green fluorescence data.
Tox21 Assay Protocol Summary:
2,000 HepG2 cells in 5 uL of culture medium (MEM containing 10% FBS) per well were dispensed into black wall/clear bottom 1536-well plates using a Multidrop Combi Dispenser (ThermoFisher Scientific, Waltham, MA). The assay plates were incubated overnight at 37 C to allow cell attachment to the well bottom, followed by the transfer of 23 nL compound or DMSO vehicle by a pintool work station (Kalypsys , San Diego, CA). After the assay plates were incubated for 1 hr at 37 C and 5% CO2, fluorescence intensities in the assay plates were measured by an Envision (PerkinElmer, Shelton, CT) plate reader using three labels for measuring blue, green and red fluorescence at […] 460, 535 and 590 nm respectively.

| SMILES | outcome |
| --- | --- |
| NNC(=S)NN | inactive |
| c1ccc(P(c2ccccc2)c2ccccc2)cc1 | inactive |
| CCCCCCOC(=O)c1ccccc1C(=O)OCCCCCC | inactive |
| CCCCCCCCOC(=O)c1ccccc1C(=O)OCCCCCCCC | inactive |
| CN(C)C(=O)Nc1ccc(Cl)cc1 | inactive |
| CNC(=O)N(C)c1nnc(C(C)(C)C)s1 | inactive |
| NC(=S)Nc1ccccc1 | inactive |
| COP(=O)(OC)OC | inactive |
| Cc1ccc(N)c(N)c1 | inactive |
| CCC(C)c1cc([N+](=O)[O-])cc([N+](=O)[O-])c1O (stereo not given) | inactive |
| CCC(C)c1ccc(O)cc1 (stereo not given) | inactive |
| C=CCN(CC=C)C(=O)C(Cl)Cl | inactive |
| CCN(N=O)C(N)=O | inactive |
| N#Cc1cc(Br)c(O)c(Br)c1 | inactive |
| CN(C)c1ccc(C(=O)c2ccc(N(C)C)cc2)cc1 | inactive |
| O=P(O)(O)CCCl | inactive |
| O=C(O)C(F)(F)C(F)(F)C(F)(F)C(F)(F)C(F)(F)C(F)(F)C(F)(F)F | inactive |
| CCCCNC(=O)n1c(NC(=O)OC)nc2ccccc21 | inactive |
| CCCCOCCOP(=O)(OCCOCCCC)OCCOCCCC | inactive |
| C1=Cc2cccc3cccc1c23 | inactive |

| SMILES | outcome |
| --- | --- |
| CCCCN(CCCC)N=O | inactive |
| CC(C)Oc1cc(-n2nc(C(C)(C)C)oc2=O)c(Cl)cc1Cl | inactive |
| c1ccc(N=Nc2ccccc2)cc1 | inactive |
| COP(=S)(OC)Oc1ccc([N+](=O)[O-])cc1 | inactive |
| Cc1cc(Cl)ccc1OCCCC(=O)O | inactive |
| C=CCc1ccc2c(c1)OCO2 | inactive |
| CNC(=O)Oc1cccc2c1OC(C)(C)O2 | inactive |
| N#CCCCl | inactive |
| COc1ccc(C=O)cc1 | inactive |
| CCCCCCCCCCCOC(=O)c1ccccc1C(=O)OCCCCCCCCCCC | inactive |
| CC(C)NC(C)C | inactive |
| Oc1c(Cl)c(Cl)c(Cl)c(Cl)c1Cl | inactive |
| CCOc1cc(Oc2ccc(C(F)(F)F)cc2Cl)ccc1[N+](=O)[O-] | inactive |
| CCC(C)(C)c1ccc(O)cc1 | inactive |
| CCCCN(CC)c1c([N+](=O)[O-])cc(C(F)(F)F)cc1[N+](=O)[O-] | inactive |
| COC(=O)c1sccc1S(=O)(=O)NC(=O)Nc1nc(C)nc(OC)n1 | inactive |
| O=S(=O)(Oc1ccc(Cl)cc1)c1ccc(Cl)cc1 | inactive |
| S=C1NCCN1 | inactive |
| Nc1cccnc1 | inactive |
| c1ccc(NNc2ccccc2)cc1 | inactive |
